Compound activity deposited in PubChem by several laboratories.
Rows were chosen to be rich in hits. Some 5.7% of all compounds tested hit in one or more screens of this group.
FAS-TE inh: FAS thioesterase domain inhibitors, primary screen, biochemical, fluorescence intensity, uHTS; Fatty acid synthase (Homo sapiens), P49327; inhibition, % at 15 µM; recombinant FAS-TE, OMFH fluorogenic substrate, fluorescence endpoint; 360,000 tested, 0.67% active;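 active = compounds whose normalised, plate-corrected inhibition of enzyme fluorescence in the single-dose primary screen is 50% or more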
Myeloid diff 2: induction of myeloid progenitor differentiation, primary screen, cell-based, flow cytometry, MLPCN library. ER-HoxA9 myeloid progenitors, lysozyme-GFP differentiation. calls only at 10 µM. 360,000 tested, 1% active;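 active = normalized GFP-positive differentiation at or above the plate's own cutoff, the solvent-only control mean plus 3 SD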;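 note: cells exposed to compound for four days before flow analysis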
NR3A LBD binder: binders of NR3A ligand-binding domain, primary screen, biophysical, differential scanning fluorimetry, uHTS | Glutamate receptor ionotropic, NMDA 3A (GRIN3A) ligand-binding domain | NR3A LBD differential scanning fluorimetry, Tm shift; 0% = protein alone, 100% = glycine-bound protein | Tm shift relative to glycine control, % at 25 µM | 340,000 tested, 2.5% active | AID 1259313, 2017;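 active = melting temperature shift of at least 10% of the positive control shift, at one fixed dose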
MPTP block: mitochondrial permeability transition pore inhibitors, primary screen, biochemical, isolated mouse mitochondria, absorbance; Ca2+ swelling absorbance, 30 min; inhibition, % at 10 µM; 360,000 tested, 1.4% active;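 active = inhibition of 50% or more, scaled per plate between neutral and stimulator controls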
rCAG RNA binder: binders of r(CAG) RNA repeats, primary screen, biochemical, fluorescence | inhibition, % at 3 µM | AID 651821, 2012 | 370,000 tested, 1.3% active | r(CAG) RNA repeat, TO-PRO-1 dye displacement fluorescence;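 active = inhibition above the plate cutoff, the mean of all test compounds on that plate plus 3 SD, cut at about 35% in these data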;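 note: higher means more dye released from RNA so lower well fluorescence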
Large screens that a line does not name were inactive.

COc1ccc(Cl)cc1NC(=O)CN1CCN(S(=O)(=O)N2CCCCC2)CC1	none
O=C(N[C@@H](Cc1cccnc1)C(=O)N1CCC[C@H]1C(=O)NC1CCCC1)c1ccccc1	none (no result: FAS-TE inh, Myeloid diff 2, NR3A LBD binder, MPTP block)
CCOC(=O)c1coc(C(=O)OCC)c1C(=O)OCC	none
CSc1ccc(/C=N/NC(=O)CNc2ccc3ccccc3c2)cc1	NR3A LBD binder 21
COC(=O)[C@@]1(Cc2ccc(F)cc2)[C@H]2c3cc(C(=O)N4CCCC4)n(CCc4ccc(OC)c(Br)c4)c3C[C@H]2CN1C(=O)c1ccccc1	none (no result: NR3A LBD binder)
CC(C)N1CCCCC(NC(=O)c2ccc(Br)cc2)C1=O (stereo not given)	none (no result: FAS-TE inh, Myeloid diff 2, NR3A LBD binder, MPTP block)
CCc1ccc(Cn2c(=O)n(Cc3ccc(C(=O)NCCCOC)cc3)c(=O)c3ccccc32)cc1	none (no result: FAS-TE inh, Myeloid diff 2, NR3A LBD binder, MPTP block)
Cc1cccn2c(=O)nc(SCC(=O)N3CCCC3)nc12	none (no result: NR3A LBD binder)
COc1ccc(CNC(=O)CSc2nnc3nc(C)cc(C)n23)cc1OC	Myeloid diff 2 active
O=c1[nH]c(COc2ccccc2)nc2ccccc12	none
Cn1nnnc1Sc1ncnc2scc(-c3cccc4c3sc3ccccc34)c12	Myeloid diff 2 active
Cc1cccc2cc(CN(C(=S)NCC(C)C)C3CCCC3)c(=O)[nH]c12	NR3A LBD binder 13
Cc1nn(C(=O)c2cccnc2)c(C)c1Sc1ccccc1	none
CCc1noc(C)c1C(=O)N1CCN(CC(=O)OC)CC1	none (no result: FAS-TE inh, Myeloid diff 2, NR3A LBD binder, MPTP block)
COCCCNC(=O)c1ccc2c(=O)n(Cc3ccc4c(c3)OCO4)c(=S)[nH]c2c1	NR3A LBD binder 12
COc1ccc(NC(=S)Nc2cccc(Cl)c2)cc1OC	none
O=C(Nc1ccc(F)cc1)c1oc2ccccc2c1NC(=O)C1CCCC1	NR3A LBD binder 13 (no result: rCAG RNA binder)
COc1ccc(C2=CSC3=NNC4(CCCCC4)NN23)cc1	none
CCN=C1NC(c2ccc(F)cc2)C(C(=O)OC)=C(C)N1Cc1cccc(C(F)(F)F)c1 (stereo not given)	none (no result: FAS-TE inh, Myeloid diff 2, NR3A LBD binder, MPTP block)
Cc1cccc(OCC(=O)N/N=C\c2cc3c(cc2[N+](=O)[O-])OCO3)c1C	none
Nc1[nH]c(C(=O)c2ccccc2)c(-c2ccccc2Br)c1C(=O)c1cccs1	none (no result: FAS-TE inh, Myeloid diff 2, NR3A LBD binder, MPTP block)
Nc1ccc(C(=O)N/N=C/c2cn(Cc3cccc(F)c3)c3ccccc23)cc1	NR3A LBD binder 18.1
Cn1nnnc1Sc1ncnc2scc(-c3ccc([N+](=O)[O-])cc3)c12	Myeloid diff 2 inconclusive, NR3A LBD binder 13
COc1cc(NS(=O)(=O)c2ccc(NC(=S)NC(=O)/C=C/c3ccc(F)cc3)cc2)ncn1	none
CCn1nc(C)c(/C=N/NC(=S)Nc2ccc(Cl)cc2Cl)c1C	none
O=[N+]([O-])c1ccc2c(c1)N([O-])C1(CCCCC1)[N+]2=O	rCAG RNA binder 35 (no result: FAS-TE inh, Myeloid diff 2, MPTP block)
CCCC1C2C(=O)N(c3ccccc3OC)C(=O)C2ON1c1ccccc1 (stereo not given)	NR3A LBD binder 20.1
CCOC(=O)c1ccc(NC(=O)/C=C/c2cccs2)cc1	NR3A LBD binder 23
COc1ccc(C2C(C(C)=O)=C(O)C(=O)N2c2nc3ccccc3s2)cc1OC (stereo not given)	none
CC(=O)C(=Cc1ccc(C(=O)O)cc1)C(C)=O	none
Cc1ccc(/C=C2\SC(=S)N(CCC(=O)NNC(=O)c3ccc(O)cc3)C2=O)cc1	NR3A LBD binder 23
CCOc1ccc(N2C(=O)CC(N3CCC(NC(=O)Nc4ccccc4)CC3)C2=O)cc1 (stereo not given)	NR3A LBD binder 14
COCCN1C(=O)CCC1(C)C(=O)NC1CCCCC1 (stereo not given)	none (no result: NR3A LBD binder)
COc1cc(NC(=O)c2cccs2)c(OC)cc1NC(=O)Nc1ccc(F)cc1	NR3A LBD binder 25
O=C(COC(=O)c1c(F)cccc1F)Nc1cccc(S(=O)(=O)N2CCCCC2)c1	none (no result: NR3A LBD binder)
CC(C)c1cc(C(N)=O)c(NC(=O)c2cccc(COc3ccc(Cl)cc3)c2)s1	NR3A LBD binder 16
CC(C)OC(=O)NCCOC(=O)Nc1ccc(Cl)cc1	NR3A LBD binder 25
CCc1cccc(CC)c1NC(=O)c1cccc(NC(=O)c2ccccc2)c1	Myeloid diff 2 active
CCOC(=O)/C(=N\Nc1ccc(Cl)cc1)c1csc(Nc2ccccc2)n1	NR3A LBD binder 27
CCOC(=O)c1sc(=S)n(C)c1NC(=O)c1ccccc1	NR3A LBD binder 16
O=C(NC(=S)Nc1nc2ccccc2s1)c1cccs1	NR3A LBD binder 27
